Activity calls are given as the source filed them. Rule for the calls, unless noted: active = hit-call score of the fitted dose curve at least 0.9, where 1 is the maximum; inactive = score below 0.9.
Experiments:
[1] = read-out: Protein phosphatase 2A (PPP2R4), PTPA (gene 5524); assay: LTEA_HepaRG_PPP2R4: Life Technologies and Expression Analysis (LTEA) Assay for Protein phosphatase 2A (PPP2R4) using HepaRG (AID 2283522); details: mRNA level, 48 h; actives raise or lower the signal
Summary of the method: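 Using HepaRG cultures maintained in 0.5% DMSO, chemicals are tested 48 h at up to 100 uM in duplicate. Induction or suppression of PPP2R4 mRNA, measured by qRT-PCR, is fitted bidirectionally against the vehicle baseline.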

[2] = read-out: Phosphatase and tensin (PTEN), PTEN (gene 5728); assay: LTEA_HepaRG_PTEN: Life Technologies and Expression Analysis (LTEA) Assay for Phosphatase and tensin (PTEN) using HepaRG (AID 2283523); details: mRNA level, 48 h; actives raise or lower the signal
Summary of the method: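 HepaRG, 48 h exposure, 8-pt half-log series from 100 uM top, 0.5% DMSO vehicle, duplicates. Readout: Fluidigm qRT-PCR of PTEN transcript; housekeeping normalization (ACTB, GAPDH, POLR2A). Gain or loss fitted relative to DMSO baseline.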

[3] = read-out: solute carrier (SLC22A1), SLC22A1 (gene 6580); assay: LTEA_HepaRG_SLC22A1: Life Technologies and Expression Analysis (LTEA) Assay for solute carrier (SLC22A1) using HepaRG (AID 2283524); details: mRNA level, 48 h; actives raise or lower the signal
Summary of the method: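 qRT-PCR readout (TaqMan, Fluidigm arrays) of SLC22A1 transcript, normalized to three housekeeping genes; bidirectional curve fit relative to 0.5% DMSO vehicle. Differentiated human HepaRG cells, 48 h chemical exposure, top concentration 100 uM, half-log steps, eight points.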

[4] = read-out: Pyruvate Dehydrogenase Kinase 4 (PDK4), PDK4 (gene 5166); assay: LTEA_HepaRG_PDK4: Life Technologies and Expression Analysis (LTEA) Assay for Pyruvate Dehydrogenase Kinase 4 (PDK4) using HepaRG (AID 2283525); details: mRNA level, 48 h; actives raise or lower the signal
Summary of the method: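 HepaRG (human liver line), 48 h chemical exposure, 8-pt half-log CRC top 100 uM, 0.5% DMSO vehicle, duplicates. Readout: TaqMan qRT-PCR of PDK4 mRNA, housekeeping-normalized; gain/loss fit relative to DMSO baseline.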

[5] = read-out: NAD(P)H dehydrogenase [quinone] 1 (NQO1), NQO1 (gene 1728); assay: LTEA_HepaRG_NQO1: Life Technologies and Expression Analysis (LTEA) Assay for NAD(P)H dehydrogenase [quinone] 1 (NQO1) using HepaRG (AID 2283526); details: mRNA level, 48 h; actives raise or lower the signal
Summary of the method: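 In this assay, gene expression is read by qRT-PCR after 48 h exposure of HepaRG cells to eight concentrations (max 100 uM, half-log) in 0.5% DMSO. Each chemical runs in duplicate, and activity is scored relative to vehicle.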

[6] = read-out: Nuclear factor erythroid 2-related factor 2 (Homo sapiens) (UniProt Q16236); assay: LTEA_HepaRG_NFE2L2: Life Technologies and Expression Analysis (LTEA) Assay for Nuclear factor erythroid 2-related factor 2 (NFE2L2) Transcription Factor using HepaRG (AID 2283527); details: mRNA level, 48 h; actives raise or lower the signal;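 note: TaqMan qRT-PCR transcript level normalised to ACTB GAPDH and POLR2A housekeeping genes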
Summary of the method: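 HepaRG, 48 h dosing, 8-pt half-log series from 100 uM in 0.5% DMSO, duplicates. Read-out: NFE2L2 mRNA by qRT-PCR (ACTB/GAPDH/POLR2A normalization). Bidirectional curve fit vs DMSO baseline.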

[7] = read-out: succinate dehydrogenase complex iron sulfur subunit B (SDHB), SDHB (gene 6390); assay: LTEA_HepaRG_SDHB: Life Technologies and Expression Analysis (LTEA) Assay for succinate dehydrogenase complex iron sulfur subunit B (SDHB) using HepaRG (AID 2283528); details: mRNA level, 48 h; actives raise or lower the signal
Summary of the method: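 Readout is SDHB transcript level by qRT-PCR, normalised to three housekeeping genes and fitted bidirectionally against 0.5% DMSO vehicle. Human HepaRG cells were treated for 48 h at up to 100 uM.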

[8] = read-out: Signal transducer and activator of transcription 3 (Homo sapiens) (UniProt P40763); assay: LTEA_HepaRG_STAT3: Life Technologies and Expression Analysis (LTEA) Assay for Signal transducer and activator of transcription (STAT3) using HepaRG (AID 2283529); details: mRNA level, 48 h; actives raise or lower the signal
Summary of the method: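 HepaRG, 48 h exposure, 8-pt half-log series (top 100 uM), 0.5% DMSO vehicle, duplicates. Readout: STAT3 transcript by Fluidigm qRT-PCR, housekeeping-normalized; bidirectional fit vs DMSO baseline.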

[9] = read-out: solute carrier (SLCO1B1), SLCO1B1 (gene 10599); assay: LTEA_HepaRG_SLCO1B1: Life Technologies and Expression Analysis (LTEA) Assay for solute carrier (SLCO1B1) using HepaRG (AID 2283530); details: mRNA level, 48 h; actives raise or lower the signal
Summary of the method: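 Human HepaRG cultures treated for 48 h with an eight-concentration half-log series topping at 100 uM; SLCO1B1 measured by qRT-PCR and fitted bidirectionally relative to DMSO.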

[10] = read-out: sulfotransferase 2A1 (SULT2A1), SULT2A1 (gene 6822); assay: LTEA_HepaRG_SULT2A1: Life Technologies and Expression Analysis (LTEA) Assay for sulfotransferase 2A1 (SULT2A1) using HepaRG (AID 2283531); details: mRNA level, 48 h; actives raise or lower the signal
Summary of the method: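 Gene-expression endpoint in a human liver cell line: SULT2A1 mRNA change after 48 h chemical treatment, curves fitted in both directions relative to 0.5% DMSO vehicle. Concentrations spanned eight half-log steps from 100 uM.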

[11] = read-out: Transforming Growth Factor (TGFA), TGFA (gene 7039); assay: LTEA_HepaRG_TGFA: Life Technologies and Expression Analysis (LTEA) Assay for Transforming Growth Factor (TGFA) using HepaRG (AID 2283532); details: mRNA level, 48 h; actives raise or lower the signal
Summary of the method: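 qRT-PCR read-out of TGFA transcript, normalized to three housekeeping genes, fitted bidirectionally against 0.5% DMSO baseline. Human HepaRG cultures received chemicals for 48 h at eight half-log concentrations, top 100 uM.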

[12] = read-out: Transforming Growth Factor (TGFB1), TGFB1 (gene 7040); assay: LTEA_HepaRG_TGFB1: Life Technologies and Expression Analysis (LTEA) Assay for Transforming Growth Factor (TGFB1) Transporter using HepaRG (AID 2283533); details: mRNA level, 48 h; actives raise or lower the signal
Summary of the method: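 Eight-point concentration-response (max 100 uM, half-log) in HepaRG under serum-free induction conditions, 48 h. TGFB1 mRNA by qRT-PCR, housekeeping-normalized.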

TIMP1, TIMP1 (gene 7076) = assay: LTEA_HepaRG_TIMP1: Life Technologies and Expression Analysis (LTEA) Assay for TIMP1 using HepaRG (AID 2283534); details: mRNA level, 48 h; actives raise or lower the signal
Summary of the method: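 TIMP1 induction or repression in HepaRG cells after 48 h chemical exposure (eight concentrations, highest 100 uM), assessed by normalized qRT-PCR with bidirectional fitting to DMSO controls.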

[13] = read-out: Tumor necrosis factor receptor 1 (TNFRSF1A), TNFRSF1A (gene 7132); assay: LTEA_HepaRG_TNFRSF1A: Life Technologies and Expression Analysis (LTEA) Assay for Tumor necrosis factor receptor 1 (TNFRSF1A) using HepaRG (AID 2283535); details: mRNA level, 48 h; actives raise or lower the signal
Summary of the method: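 Assay uses 48 h chemical treatment of differentiated HepaRG monolayers, tested in duplicate at eight concentrations from 100 uM downward in 0.5% DMSO. mRNA is normalized to ACTB, GAPDH and POLR2A, with induction or suppression fitted relative to vehicle.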

[14] = read-out: Thyroid Hormone Responsive (THRSP), THRSP (gene 7069); assay: LTEA_HepaRG_THRSP: Life Technologies and Expression Analysis (LTEA) Assay for Thyroid Hormone Responsive (THRSP) using HepaRG (AID 2283536); details: mRNA level, 48 h; actives raise or lower the signal
Summary of the method: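 qRT-PCR read-out (Fluidigm TaqMan), housekeeping-normalized (ACTB/GAPDH/POLR2A). HepaRG, 48 h chemical exposure, 8-pt half-log series from 100 uM in 0.5% DMSO, duplicates. Bidirectional curve fit vs 0.5% DMSO baseline.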

[15] = read-out: UDP glucuronosyltransferase (UGT1A1), UGT1A1 (gene 54658); assay: LTEA_HepaRG_UGT1A1: Life Technologies and Expression Analysis (LTEA) Assay for UDP glucuronosyltransferase (UGT1A1) using HepaRG (AID 2283538); details: mRNA level, 48 h; actives raise or lower the signal
Summary of the method: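 mRNA induction or loss of UGT1A1, by TaqMan qRT-PCR, in duplicate HepaRG wells after 48 h exposure to half-log dilutions topping at 100 uM; DMSO (0.5%) served as baseline.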

[16] = read-out: X-box binding protein 1 (XBP1), XBP1 (gene 7494); assay: LTEA_HepaRG_XBP1: Life Technologies and Expression Analysis (LTEA) Assay for X-box binding protein 1 (XBP1) using HepaRG (AID 2283540); details: mRNA level, 48 h; actives raise or lower the signal
Summary of the method: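 Eight concentrations (half-log, highest 100 uM, 0.5% DMSO) tested in duplicate on HepaRG cells over 48 h in serum-free induction medium; qRT-PCR of XBP1 normalised to ACTB, GAPDH, POLR2A.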

[17] = LTEA_HepaRG_LDH_cytotoxicity: Cytotoxicity Assessment in the Life Technologies and Expression Analysis (LTEA) Assay (AID 2283563; active = hit-call score of the fitted dose curve at least 0.9, where 1 is the maximum)
Summary of the method: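 Spent-medium LDH after 48 h chemical exposure of HepaRG cells in serum-free induction medium; eight concentrations, half-log dilutions from 100 uM, duplicate wells, fitted upward relative to 0.5% DMSO.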

[18] = read-out: Cellular tumor antigen p53 (Homo sapiens) (UniProt P04637); assay: LTEA_HepaRG_TP53: Life Technologies and Expression Analysis (LTEA) Assay for Tumor Protein P53 (TP53) using HepaRG (AID 2283537); details: mRNA level, 48 h; actives raise or lower the signal
Summary of the method: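 Read-out is TP53 transcript level by microfluidic qRT-PCR, normalised to three housekeeping genes and fitted bidirectionally against DMSO. Human HepaRG cells received compounds for 48 h, highest concentration 100 uM.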

Measured: AC50

Chain of Cellular tumor antigen p53 (Homo sapiens) (P04637 whole entry, looked up): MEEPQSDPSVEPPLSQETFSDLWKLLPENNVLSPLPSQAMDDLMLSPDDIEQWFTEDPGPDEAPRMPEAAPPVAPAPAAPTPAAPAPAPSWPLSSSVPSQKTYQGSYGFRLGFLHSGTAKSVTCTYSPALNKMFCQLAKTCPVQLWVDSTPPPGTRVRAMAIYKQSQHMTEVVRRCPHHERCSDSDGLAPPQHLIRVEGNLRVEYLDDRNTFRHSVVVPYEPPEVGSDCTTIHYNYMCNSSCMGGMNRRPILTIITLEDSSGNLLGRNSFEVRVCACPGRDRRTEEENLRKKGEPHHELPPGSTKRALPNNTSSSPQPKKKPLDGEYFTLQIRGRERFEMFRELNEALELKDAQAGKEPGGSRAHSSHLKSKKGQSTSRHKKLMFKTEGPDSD
Chain of Nuclear factor erythroid 2-related factor 2 (Homo sapiens) (Q16236 whole entry, looked up): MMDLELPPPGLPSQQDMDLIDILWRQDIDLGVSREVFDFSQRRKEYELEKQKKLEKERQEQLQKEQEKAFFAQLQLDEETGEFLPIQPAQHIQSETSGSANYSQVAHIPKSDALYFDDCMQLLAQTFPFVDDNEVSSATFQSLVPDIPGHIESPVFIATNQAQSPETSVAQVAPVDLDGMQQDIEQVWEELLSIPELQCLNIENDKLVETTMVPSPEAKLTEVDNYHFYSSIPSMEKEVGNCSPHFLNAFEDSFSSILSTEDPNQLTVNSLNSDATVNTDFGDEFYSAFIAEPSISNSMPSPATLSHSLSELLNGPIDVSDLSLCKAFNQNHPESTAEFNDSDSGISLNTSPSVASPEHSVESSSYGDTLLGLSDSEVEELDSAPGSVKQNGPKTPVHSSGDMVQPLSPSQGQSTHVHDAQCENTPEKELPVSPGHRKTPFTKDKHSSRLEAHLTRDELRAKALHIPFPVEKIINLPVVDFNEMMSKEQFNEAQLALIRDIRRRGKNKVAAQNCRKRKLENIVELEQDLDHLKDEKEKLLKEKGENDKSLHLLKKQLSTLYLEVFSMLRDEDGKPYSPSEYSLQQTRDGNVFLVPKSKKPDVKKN
Chain of Signal transducer and activator of transcription 3 (Homo sapiens) (P40763 whole entry, looked up): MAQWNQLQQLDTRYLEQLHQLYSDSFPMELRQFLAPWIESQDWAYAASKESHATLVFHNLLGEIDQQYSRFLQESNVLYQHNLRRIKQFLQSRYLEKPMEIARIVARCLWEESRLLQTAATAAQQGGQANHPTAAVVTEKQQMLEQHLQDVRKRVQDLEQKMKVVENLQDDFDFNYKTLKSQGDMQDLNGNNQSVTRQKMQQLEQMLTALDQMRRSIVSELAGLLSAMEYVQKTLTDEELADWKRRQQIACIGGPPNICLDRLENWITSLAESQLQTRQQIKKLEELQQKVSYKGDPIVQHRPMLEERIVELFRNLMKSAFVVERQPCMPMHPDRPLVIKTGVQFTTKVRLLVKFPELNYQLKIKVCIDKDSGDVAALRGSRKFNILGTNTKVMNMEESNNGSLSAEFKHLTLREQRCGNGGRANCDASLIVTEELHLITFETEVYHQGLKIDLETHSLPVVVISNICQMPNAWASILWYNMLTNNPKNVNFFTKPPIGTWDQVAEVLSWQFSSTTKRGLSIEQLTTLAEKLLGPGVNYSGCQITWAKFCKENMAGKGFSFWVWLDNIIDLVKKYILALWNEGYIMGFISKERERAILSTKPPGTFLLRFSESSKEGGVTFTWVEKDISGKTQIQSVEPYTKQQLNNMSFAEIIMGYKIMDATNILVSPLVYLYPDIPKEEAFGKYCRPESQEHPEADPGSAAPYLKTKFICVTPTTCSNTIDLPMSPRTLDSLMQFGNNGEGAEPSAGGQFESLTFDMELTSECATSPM

Clc1ccccc1Cl
not listed: [18]
inactive: all other assays above

CC(C)(C)OOC(C)(C)CCC(C)(C)OOC(C)(C)C
not listed: [6]
inactive: all other assays above

c1ccc(N=Nc2ccccc2)cc1
not listed: [8] | [13]
inactive: all other assays above

C=CCc1ccc2c(c1)OCO2
inactive: all assays above

Nc1ccc(Cc2ccc(N)cc2)cc1
active: [15] 26.2 µM
inactive: all other assays above

CCCCCCCCCCCCCN1CC(C)OC(C)C1 (centres undefined)
inactive: all assays above

c1ccc(NNc2ccccc2)cc1
inactive: all assays above

Source: PubChem BioAssay (EPA / NIEHS)
